Screens (PubChem BioAssay)
This is one part of a sample in which hits are shown more often than they occur.
Chlamy TAG = algal TAG accumulation induction | Chlamydomonas reinhardtii TAG, Nile Red fluorescence, 72 h | calls only at 10 µM (by protocol) | 0.84% of 44,000 active; call rule not given here;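 further: hits raise Nile Red signal meaning more stored TAG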
Active calls of the source: *; i = inactive; + = active, no number.

SMILES | Chlamy TAG
O=[N+]([O-])c1ccc(N2CCN(Cc3ccc(Cl)cc3)CC2)cc1 | i
O=[N+]([O-])c1ccc(CN2CCN(Cc3ccccc3F)CC2)cc1 | +
COc1ccc(CN2CCN(Cc3ccccc3)CC2)cc1OC | i
CCOc1ccc(CN2CCN(c3ccc(F)cc3)CC2)cc1 | +
CCN(Cc1ccccc1)C(=O)C(Cl)(Cl)Cl | i
Fc1ccccc1CN1CCN(c2cccc(Cl)c2)CC1 | i
COc1ccccc1N1CCN(Cc2ccccc2)CC1 | i
COc1ccc(CCN(C)Cc2cccc([N+](=O)[O-])c2)cc1OC | i
CC1CCCC(C)N1CC#CCO (stereo unspecified) | i
CC(C)c1ccc(CN2CCN(CCO)CC2)cc1 | +
O=C1c2no[n+]([O-])c2C(=O)c2c1no[n+]2[O-] | i
CC(=O)c1c(C)n(Cc2ccco2)c2ccc(O)cc12 | i
CN(C)c1ccc(CN2CCN(Cc3ccccc3)CC2)cc1 | i
Cc1ccc(CN2CCN(c3ccccc3C)CC2)cc1 | i
CCC(C)N1CCN(Cc2ccccc2)CC1 (stereo unspecified) | i
O=[N+]([O-])c1ccc(CN2CCN(c3ccccc3)CC2)cc1 | +
O=c1cccc2n1C[C@H]1C[C@H]2CN(Cc2cccc(F)c2)C1 | i
O=C(O)C1CN(C2CC2)c2cc(N3CCNCC3)c(F)cc2C1=O (stereo unspecified) | i
Fc1ccc(N2CCN(CCc3ccccc3)CC2)cc1 | +
COc1ccc(OC)c(CNCCc2ccc([N+](=O)[O-])cc2)c1 | +
OCCN1CCN(Cc2cccc(F)c2)CC1 | i
CCCCSc1nc2ccccc2c(=O)n1-c1ccc(OC)cc1 | i
O=[N+]([O-])c1ccccc1CN1CCN(Cc2ccccc2)CC1 | i
Clc1ccc(CN2CCN(c3ccccc3)CC2)cc1Cl | i
Cc1ccccc1N1CCN(Cc2cccc(Br)c2)CC1 | i
SMILES | Chlamy TAG
COc1ccc(CCN(C)Cc2ccccn2)cc1OC | i
CCCCC1CN(C)CCC1(O)c1ccccc1 (stereo unspecified) | i
C(#CCN1CCCCC1)COc1ccccc1 | +
O=[N+]([O-])c1cc(CN2CCN(c3ccccc3)CC2)ccc1O | i
N/C(=N/[N+](=O)[O-])Nc1ccc(NC(=O)c2ccc(Cl)cc2)cc1 | i
CN1CCN(Cc2cccc([N+](=O)[O-])c2)CC1 | i
OCCN1CCN(Cc2ccc(Cl)cc2)CC1 | i
CC(=O)Nc1ccc(S(=O)(=O)N2C[C@H]3C[C@H](C2)c2cccc(=O)n2C3)cc1 | i
C1CN(C23CC4CC(CC(C4)C2)C3)CCN1 | i
COc1ccc(CNCCc2ccc(Cl)cc2)cc1C | i
CC1CCCC(NC(C)CCCC(C)(C)O)C1 (stereo unspecified) | i
Cc1cccc(N2CCN(Cc3cc(Br)ccc3O)CC2)c1C | i
Cc1ccc(-c2nc3ccccc3c(=O)n2-c2cccc([N+](=O)[O-])c2)cc1 | i
O=c1cccc2n1C[C@H]1C[C@H]2CN(Cc2c(Cl)cccc2Cl)C1 | i
Cc1ccccc1N1CCN(Cc2cccc([N+](=O)[O-])c2)CC1 | i
Cc1ccc(CN2CCN(c3ccc(Cl)cc3)CC2)cc1 | i
Cc1ccccc1N1CCN(Cc2ccc(N(C)C)cc2)CC1 | i
CCc1ccc(CN2CCN(c3ccccc3C)CC2)cc1 | +
COc1ccccc1N1CCN(Cc2ccc(Cl)c(Cl)c2)CC1 | i
OCC(Cc1cnc[nH]1)NCc1ccccc1 (stereo unspecified) | i
COc1ccc(Cl)cc1/C=C/[N+](=O)[O-] | i
O=[N+]([O-])c1ccc(CN2CCN(Cc3ccccc3)CC2)cc1 | +
O=C(Cc1ccccc1)N1CCN(Cc2cccc([N+](=O)[O-])c2)CC1 | i
O=[N+]([O-])c1ccc(O)c(CN2CCN(Cc3ccccc3)CC2)c1 | i
COc1ccccc1N1CCN(Cc2ccc(F)cc2)CC1 | +
SMILES | Chlamy TAG
CCN1CCN(Cc2ccc([N+](=O)[O-])cc2)CC1 | i
Brc1ccc(CN2CCN(c3ccccc3)CC2)cc1 | +
Cc1cccc(N2CCN(Cc3cccc([N+](=O)[O-])c3)CC2)c1C | i
COc1ccccc1N1CCN(Cc2ccc(Cl)cc2)CC1 | +
O=c1cccc2n1C[C@H]1C[C@H]2CN(Cc2cc(Cl)ccc2O)C1 | i
CN(C)c1ccc(CN2CCN(c3ccc(F)cc3)CC2)cc1 | i
CCOc1cc(CN2CCN(c3ccccc3C)CC2)ccc1O | i
Cc1ccccc1N1CCN(Cc2ccccc2)CC1 | i
COc1ccc(N2CCN(Cc3ccc(Cl)c(Cl)c3)CC2)cc1 | i
CCc1ccc(CN2CCN(CCO)CC2)cc1 | +
CCOc1cc(CN2CCN(c3ccccc3Cl)CC2)ccc1O | i
CC(C)NC(C)C(=O)c1ccc2c(c1)CCCC2 (stereo unspecified) | i
c1ccc(CN2CCN(c3ccccc3)CC2)cc1 | i
COc1ccc(O)c(CN2CCN(Cc3ccc(Cl)cc3)CC2)c1 | i
COc1ccc(OC)c(CN2CCN(c3ccccc3C)CC2)c1 | i
CCc1ccc(CN2CCN(C)CC2)cc1 | i
Oc1ccc(CN2CCN(c3cccc(Cl)c3)CC2)cc1 | +
Cc1cccc(CN2CCN(CCO)CC2)c1 | i
CN1CCN(Cc2ccc(Cl)cc2)CC1 | i
Nc1ccc(F)cc1C(=O)c1ccccc1 | +
COc1ccccc1N1CCN(Cc2ccc(N(C)C)cc2)CC1 | i
O=[N+]([O-])c1ccc(N2CCNCC2)cc1N1CCOCC1 | i
Cc1cccc(CN2CCN(c3cccc(C)c3C)CC2)c1 | i
COc1ccccc1CNCCc1ccc(OC)c(OC)c1 | i
O=[N+]([O-])c1ccc(CN2CCN(c3ccc(Cl)cc3)CC2)cc1 | i
SMILES | Chlamy TAG
COc1ccc(CN2CCN(c3ccccc3OC)CC2)cc1O | i
c1ccc2c(CN3CCCCCCC3)c[nH]c2c1 | i
COc1ccc(/C=C/c2nc3ccccc3c(=O)n2-c2cccc(C)c2)cc1 | i
O=[N+]([O-])c1ccc(N2CCNCC2)cc1N1CCCC1 | i
CC(=O)c1ccc(N2CCN(Cc3ccc(Br)cc3)CC2)cc1 | i
Oc1ccc(Cl)cc1CN1CCN(Cc2ccccc2)CC1 | +
CN1CCN(c2ccccc2[N+](=O)[O-])CC1 | i
CCC(C)N1CCN(Cc2ccc([N+](=O)[O-])cc2)CC1 (stereo unspecified) | +
O=C1NC(=O)C(c2ccccc2)C(=O)N1 | i
O=c1c2ccccc2nc(/C=C/c2ccccc2F)n1-c1ccccc1 | i
O=[N+]([O-])c1cccc(Cl)c1N1CCNCC1 | i
COc1ccc(N2CCN(Cc3ccc(F)cc3)CC2)cc1 | i
Cc1cccc(N2CCN(Cc3ccc([N+](=O)[O-])cc3)CC2)c1C | +
O=C1NC(=O)C(C2(O)C(=O)c3ccccc3C2=O)C(=O)N1 | i
CN(C)c1ccc(CN2CCN(c3ccccc3Cl)CC2)cc1 | i
